Activity calls are given as the source filed them. Unless noted, how the calls were made is not given here.

In assay [1] the test system is Wnt5a (protein binding on small-molecule microarray). Description: small molecules binding Wnt5a protein – biophysical, small-molecule microarray, 635/667 nm fluorescence, primary screen (AID 1142).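 Further: fluorescence read at 667 nm with signal to noise per printed feature.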 As to conditions: 635 nm fluorescence, higher = more signal.
Assay [2] in a line: ATP-based viability of Huh7 replicon cells – cell-based, CellTiter-Glo luminescence, basal, 48 h, cytotoxicity control for HCV replication inhibitor project, primary screen (AID 1143).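 Further: Huh7 hepatoma cells carrying a hepatitis C replication reporter with no stimulus; test concentration not given here.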 The conditions noted are these: higher = more signal, called active from +8 up or from −8 down. On the technique in general: A replicon is a self-replicating genome or part of one, used to study replication in cells.

Assay [3] is described as follows: Pseudomonas biofilm growth suppression – PAO1 strain, BacTiter-Glo luminescence, LB-PBS, primary screen (AID 1144). As to conditions: P. aeruginosa PAO1 biofilm, 12 h, higher = more signal.
A short description of assay [4]: basal CRE-LacZ reporter activity in PC12 – cell-based, unstimulated, primary screen (AID 1145). As to conditions: no forskolin, luminescence, 4.5 h, higher = more signal, called active from +8 up or from −8 down.
Assay [5] can be described thus: forskolin-driven CRE-LacZ activity in PC12 – cell-based, CRE-LacZ reporter, forskolin-stimulated, primary screen (AID 1146).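 Further: PC12 cells with 6xCRE LacZ reporter stimulated by forskolin 10 µM; beta-galactosidase reporter signal reflecting CREB driven transcription.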 The conditions noted are these: luminescence, 4.5 h, higher = more signal, called active from +8 up or from −8 down.
Assay [6] concerns the target Streptavidin (Streptomyces avidinii) (UniProt P22629). The assay can be described thus: compounds binding control protein streptavidin – biophysical, small-molecule microarray, 635/667 nm fluorescence, artefact control for SMM compound annotation, primary screen (AID 1147).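 Further: signal reflects streptavidin binding to arrayed compounds as a control protein.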 As to conditions: higher = more signal.
Assay [7] in a line: probe aInhba binding on compound microarray – biochemical, small-molecule microarray, 635/667 nm fluorescence, primary screen (AID 1148).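 Further: score merges 667nm spot fluorescence with signal-to-noise for antibody binding to printed compounds.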 The conditions noted are these: higher = more signal.
Assay [8] has as its target Torsin-1A (Homo sapiens) (UniProt O14656). The assay can be described thus: TOR1A wild-type binding on microarray – cell lysate, small-molecule microarray, lysate, 635/667 nm, primary screen (AID 1149). As to conditions: COS7 hTOR1A-WT lysate, 635 nm fluorescence, higher = more signal.
The target is the same in assay [9]. Description: torsin A mutant lysate binding on microarrays – cell lysate, small-molecule microarray, COS7 lysate, 635/667 nm fluorescence, primary screen (AID 1150).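 Further: score pools 667 nm emission and signal to noise measuring lysate protein binding.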 As to conditions: COS7 hTOR1A mutant lysate, 635 nm fluorescence, higher = more signal.
For assay [10], the system named is Sonic hedgehog protein (Shh). Description: Sonic hedgehog microarray binding compounds – biochemical, small-molecule microarray, 635/667 nm fluorescence, primary screen (AID 1151).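 Further: Shh protein binding to compounds spotted on small-molecule microarray slides; score combines spot fluorescence intensity with signal-to-noise across triplicate slides.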 The conditions noted are these: 635 nm fluorescence, higher = more signal.
The nature of assay [11]: optical density shifts of acrAB sulA E. coli – strain DRC41, OD650, 48 h, E. coli filamentation inducer project, primary screen (AID 1152).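 Further: E. coli MC1000 strain DRC41 lacking acrAB efflux pump and sulA.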 The conditions noted are these: higher = more signal, called active from +8 up or from −8 down.
Assay [12] is described as follows: probe aLefty1 binding on compound microarray – biochemical, small-molecule microarray, 635/667 nm fluorescence, primary screen (AID 1153).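 Further: score merges spot fluorescence with signal-to-noise ratio from the scanned slide images.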 The conditions noted are these: higher = more signal.
Assay [13] is described as follows: plasmodial surface anion channel blockers, osmotic lysis – cell-based, P. falciparum Indochina, OD700, 1 h, primary screen (AID 1154). The conditions noted are these: P. falciparum Indochina infected RBC osmotic lysis, higher = more signal, called active from +8 up or from −8 down.
Assay [14] can be described thus: plasmodial surface anion channel blockers, osmotic lysis – cell-based, P. falciparum Indochina, OD700, 2 h, primary screen (AID 1155).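 Further: lysis reports solute entry through the parasite surface anion channel PSAC.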 As to conditions: P. falciparum Indochina infected erythrocytes, higher = more signal, called active from +8 up or from −8 down.
Assay [15] can be described thus: changes in parasitized red cell lysis, either direction – P. falciparum Indochina, OD700, 3 h, PSAC antagonist project, primary screen (AID 1156). The conditions noted are these: P. falciparum-infected erythrocytes, osmotic lysis, higher = more signal, called active from +8 up or from −8 down.
A short description of assay [16]: plasmodial surface anion channel blockers, osmotic lysis – cell-based, P. falciparum Indochina, OD700, 18 h, primary screen (AID 1157). The conditions noted are these: P. falciparum Indochina infected erythrocytes, osmotic lysis OD700, 18 h; higher = more signal, called active from +8 up or from −8 down.
Assay [17] is described as follows: S6 kinase pathway phospho-S6 level changes – cell-based, A549, cytoblot, luminescence, serum-stimulated, primary screen (AID 1158).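 Further: serum-stimulated A549 lung adenocarcinoma cells; signal is phosphorylated S6 detected by cytoblot immunostaining with HRP secondary.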 As to conditions: 5 h, higher = more signal.
In assay [18] the target is NADPH oxidase 2 (Homo sapiens) (UniProt P04839). The assay can be described thus: compounds shifting NOX2 Amplex Red fluorescence – cell-based, HEK293-NOX2, PMA-stimulated, NOX inhibitor project, primary screen (AID 1159). Further: test concentration not given here. The conditions noted are these: 45 min, higher = more signal, called active from +8 up or from −8 down.
The target in assay [19] is NADPH oxidase 4 (Homo sapiens) (UniProt Q9NPH5). The assay can be described thus: compounds shifting NOX4 Amplex Red fluorescence – cell-based, HEK293-NOX4, tetracycline-induced, NOX inhibitor project, primary screen (AID 1160). The conditions noted are these: HEK293-NOX4, Amplex Red H2O2 fluorescence, 45 min; higher = more signal, called active from +8 up or from −8 down.

Assay [20] has as its target NADPH oxidase 5 (Homo sapiens) (UniProt Q96PH1). Description: compounds shifting NOX5 Amplex Red fluorescence – cell-based, HEK293-NOX5, NOX inhibitor project, primary screen (AID 1161). As to conditions: HEK293-NOX5, ionomycin, 45 min, higher = more signal.

Chain of NADPH oxidase 5 (Homo sapiens) (Q96PH1 whole entry, looked up): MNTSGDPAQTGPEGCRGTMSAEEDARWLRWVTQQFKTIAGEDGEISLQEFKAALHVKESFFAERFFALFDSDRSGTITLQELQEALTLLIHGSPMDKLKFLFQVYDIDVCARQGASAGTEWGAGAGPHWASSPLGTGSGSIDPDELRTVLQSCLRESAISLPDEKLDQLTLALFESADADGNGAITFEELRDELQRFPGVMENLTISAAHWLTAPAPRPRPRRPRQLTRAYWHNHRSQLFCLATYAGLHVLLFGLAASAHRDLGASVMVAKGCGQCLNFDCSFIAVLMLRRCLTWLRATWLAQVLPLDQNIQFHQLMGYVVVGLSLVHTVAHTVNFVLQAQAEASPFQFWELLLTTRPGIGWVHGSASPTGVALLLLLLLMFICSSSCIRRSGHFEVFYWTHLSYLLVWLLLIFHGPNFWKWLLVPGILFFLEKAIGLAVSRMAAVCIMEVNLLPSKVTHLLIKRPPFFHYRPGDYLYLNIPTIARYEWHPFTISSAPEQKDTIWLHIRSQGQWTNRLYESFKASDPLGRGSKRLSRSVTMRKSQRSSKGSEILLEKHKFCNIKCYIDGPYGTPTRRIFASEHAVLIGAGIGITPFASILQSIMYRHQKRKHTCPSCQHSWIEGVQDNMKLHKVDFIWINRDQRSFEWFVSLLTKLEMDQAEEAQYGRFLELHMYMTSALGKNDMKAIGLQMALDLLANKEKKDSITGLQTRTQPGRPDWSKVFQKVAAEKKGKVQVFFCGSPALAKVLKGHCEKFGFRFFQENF
Chain of NADPH oxidase 2 (Homo sapiens) (P04839 whole entry, looked up): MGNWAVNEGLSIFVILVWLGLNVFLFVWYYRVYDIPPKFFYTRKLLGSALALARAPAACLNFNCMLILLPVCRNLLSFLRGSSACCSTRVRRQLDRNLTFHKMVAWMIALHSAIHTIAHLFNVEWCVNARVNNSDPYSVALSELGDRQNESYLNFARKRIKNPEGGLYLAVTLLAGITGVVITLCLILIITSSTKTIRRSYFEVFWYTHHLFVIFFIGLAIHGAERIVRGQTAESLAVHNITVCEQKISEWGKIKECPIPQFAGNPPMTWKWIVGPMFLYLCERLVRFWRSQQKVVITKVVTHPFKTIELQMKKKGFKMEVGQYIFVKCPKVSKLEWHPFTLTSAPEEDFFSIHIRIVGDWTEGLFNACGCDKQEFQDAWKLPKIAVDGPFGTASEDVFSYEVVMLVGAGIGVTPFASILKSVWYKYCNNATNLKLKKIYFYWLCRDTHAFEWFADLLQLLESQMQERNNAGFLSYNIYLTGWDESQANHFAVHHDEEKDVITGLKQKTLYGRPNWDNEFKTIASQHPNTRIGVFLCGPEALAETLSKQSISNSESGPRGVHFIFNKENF
Chain of Streptavidin (Streptomyces avidinii) (P22629 whole entry, looked up): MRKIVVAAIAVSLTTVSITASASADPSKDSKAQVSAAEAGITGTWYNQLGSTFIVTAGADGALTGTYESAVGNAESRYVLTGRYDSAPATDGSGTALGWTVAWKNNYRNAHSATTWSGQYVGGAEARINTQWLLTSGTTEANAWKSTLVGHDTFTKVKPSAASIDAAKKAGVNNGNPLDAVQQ
Chain of NADPH oxidase 4 (Homo sapiens) (Q9NPH5 whole entry, looked up): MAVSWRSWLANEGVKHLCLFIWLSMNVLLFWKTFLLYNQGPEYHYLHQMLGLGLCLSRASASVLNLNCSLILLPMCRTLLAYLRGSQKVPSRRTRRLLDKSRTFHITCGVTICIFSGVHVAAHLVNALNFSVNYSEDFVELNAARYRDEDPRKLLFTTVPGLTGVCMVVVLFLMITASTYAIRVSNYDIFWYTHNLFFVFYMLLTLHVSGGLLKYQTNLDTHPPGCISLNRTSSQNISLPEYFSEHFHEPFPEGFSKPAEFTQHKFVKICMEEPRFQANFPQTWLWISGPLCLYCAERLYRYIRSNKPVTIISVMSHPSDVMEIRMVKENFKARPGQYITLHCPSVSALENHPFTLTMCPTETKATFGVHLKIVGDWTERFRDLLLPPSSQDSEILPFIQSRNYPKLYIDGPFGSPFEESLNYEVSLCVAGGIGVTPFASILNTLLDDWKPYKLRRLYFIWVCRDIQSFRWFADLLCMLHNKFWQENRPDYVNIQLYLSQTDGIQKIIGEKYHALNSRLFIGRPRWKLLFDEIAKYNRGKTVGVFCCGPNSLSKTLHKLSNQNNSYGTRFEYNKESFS
Chain of Torsin-1A (Homo sapiens) (O14656 whole entry, looked up): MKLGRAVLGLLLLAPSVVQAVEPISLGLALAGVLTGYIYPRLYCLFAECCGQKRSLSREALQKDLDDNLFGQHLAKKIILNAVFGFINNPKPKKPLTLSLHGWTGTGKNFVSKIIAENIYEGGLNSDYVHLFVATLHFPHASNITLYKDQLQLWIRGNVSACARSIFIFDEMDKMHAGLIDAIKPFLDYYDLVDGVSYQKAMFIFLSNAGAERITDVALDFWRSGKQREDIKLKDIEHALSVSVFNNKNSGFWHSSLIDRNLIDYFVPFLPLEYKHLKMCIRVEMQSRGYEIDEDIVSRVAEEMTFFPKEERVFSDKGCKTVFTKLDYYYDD

As for `CN(C)CCCCCCNC(=O)[C@@H]1C[C@@H]2C(=O)N[C@@H](Cc3ccccc3)C(=O)N2[C@@H]1c1ccc(O)cc1`, the composite z-score in [1] was 0.484; in assay [6], 0.405; in assay [7] it was -0.025; in [8], 0.641; in [9], 1.37; in [10], 2.19. This compound registered a composite z-score in assay [12] of 0.378. For the same compound, the z-score was -0.764 (inactive) in assay [2]; -0.0157 (inactive) in [3]; -0.528 (inactive) in assay [4]; -0.167 (inactive) in assay [5]; -0.0959 (inactive) in assay [11]; 1.85 (inactive) in assay [13]. Further, the z-score in [14] is 0.596 (inactive); in assay [15], 2.42 (inactive); in assay [16], 0.228 (inactive); in assay [17], 0.594; in [18], -0.745 (inactive); in [19], 0.262 (inactive). For the same compound, the z-score in [20] is -0.632.
Regarding `[N-]=[N+]=NCc1ccccc1C[C@]1(C(N)=O)COC(c2ccc(OCCCO)cc2)=N1`, the composite z-score in assay [1] is 0.217; in assay [6] it was 0.468; in assay [7] it was 0.189; in [8], 0.728; in [9], 0.972; in assay [10], -0.584. The composite z-score in assay [12] came to 0.52. Also, the z-score in assay [2] is -2.4 (inactive); in assay [3], -0.602 (inactive); in [4], -0.585 (inactive); in assay [5], -1.68 (inactive); in [11], 2.84 (inactive); in [13], 15.3 (active). For the same compound, the z-score in [14] was 1 (inactive); in assay [15], 1.68 (inactive); in assay [16] it was -0.185 (inactive); in [17] it was 2.31; in assay [18], -1.48 (inactive); in assay [19] it was -0.0652 (inactive). For the same compound, the z-score in assay [20] is -1.07.
With `COc1cc2c(cc1OC)CN(C(=O)[C@@H]1[C@H]3C(=O)O[C@H](c4ccccc4)[C@H](c4ccccc4)N3[C@H](c3ccccc3OCCO)[C@@]13C(=O)Nc1ccc(C#CCCO)cc13)CC2`, the composite z-score in assay [1] came out at 0.283; in [6], 0.442; in assay [7] it was 0.196; in assay [8], 0.0499; in assay [9] it was 0.344; in assay [10] it was 1.13. In assay [12], this compound showed a composite z-score of 0.751. For the same compound, the z-score in assay [2] is -1.65 (inactive); in assay [3], 0.219 (inactive); in assay [4], 0.505 (inactive); in assay [5] it was -0.988 (inactive); in [11] it was 0.761 (inactive); in assay [13] it was 2.28 (inactive). Further, the z-score in assay [14] is 1.05 (inactive); in assay [15] it was 0.85 (inactive); in assay [16], 0.565 (inactive); in assay [17], 0.212; in assay [18] it was 1.29 (inactive); in [19], 1.15 (inactive). Moreover, in [20], the z-score stood at 0.301.
As to `COC(=O)[C@@]1(Cc2ccc(OC)cc2)[C@H]2c3cc(C(=O)N4CCCC4)n(CCN4CNCC4=O)c3C[C@H]2CN1C(=O)c1ccccc1`, the composite z-score was 2.12 in [1]; -0.002 in assay [6]; 1.59 in assay [7]; 0.294 in [8]; 0.0178 in [9]; -1.14 in [10]. For the same compound, in [12], the composite z-score was found to be 1.86. Moreover, the z-score in assay [2] was -0.508 (inactive); in [3], -0.12 (inactive); in [4], 0.201 (inactive); in assay [5] it was -0.0971 (inactive); in [11] it was -0.82 (inactive); in assay [13], 2.95 (inactive). For the same compound, the z-score in [14] was 0.0621 (inactive); in assay [15] it was 0.775 (inactive); in assay [16], 0.838 (inactive); in [17] it was 0.287; in assay [18], 0.468 (inactive); in assay [19], -2.36 (inactive). Moreover, the z-score in assay [20] is -4.44.
On to `O=C(c1ccccc1)N1C(=O)[C@]2(COC(c3ccc(OCCCO)cc3)=N2)Cc2ccccc21`, for which the composite z-score in [1] came to 0.363; in assay [6], 0.532; in assay [7] it was 0.249; in assay [8], 0.273; in [9], 0.87; in assay [10] it was 0.658. The composite z-score in [12] was found to be 0.638. The z-score in assay [2] is -3.03 (inactive); in assay [3], -0.382 (inactive); in assay [4], 1.03 (inactive); in assay [5], 0.822 (inactive); in assay [11], -0.788 (inactive); in assay [13] it was 27.1 (active). For the same compound, the z-score is 17.8 (active) in [14]; 3.39 (inactive) in assay [15]; 1.35 (inactive) in [16]; -0.394 in [17]; -0.0343 (inactive) in assay [18]; 0.0715 (inactive) in [19]. The z-score in [20] was -1.69.
As for `C=C[C@@H](COC(=O)OC(C)(C)C)N(Cc1ccc(OC)cc1)S(=O)(=O)c1ccc(Br)cc1`, the composite z-score in assay [1] is 0.0249; in [6], 0.603; in [7], -0.0332; in assay [8], 0.604; in assay [9] it was 0.299; in [10], 1.57. For the same compound, the composite z-score in assay [12] was -0.0094. Also, the z-score is -1.75 (inactive) in assay [2]; 0.551 (inactive) in assay [3]; 3.04 (inactive) in assay [4]; 1.88 (inactive) in [5]; -1.13 (inactive) in assay [11]; 1.4 (inactive) in [13]. The z-score in assay [14] is -0.0352 (inactive); in assay [15], -0.856 (inactive); in assay [16], -0.0871 (inactive); in assay [17], -0.273; in assay [18], -0.348 (inactive); in [19], 0.525 (inactive). The z-score in assay [20] is -1.28.
On to `CC(C)c1ccc(NN2C(C(O)c3ccc(B(O)O)cc3)C=CC3C(=O)N(c4ccccc4)C(=O)C32)cc1` (stereo not given), for which the composite z-score in [1] came out at 0.262; in [6], 1.26; in assay [7], 0.108; in [8], 0.201; in assay [9] it was 1.26; in [10], 0.528. This compound also registered a composite z-score in assay [12] of 0.0595. The z-score was -0.0793 (inactive) in assay [2]; -1.06 (inactive) in assay [3]; 0.815 (inactive) in [4]; 1.65 (inactive) in assay [5]; -1.04 (inactive) in [11]; 1.93 (inactive) in assay [13]. Also, the z-score in assay [14] is 0.698 (inactive); in assay [15] it was 0.421 (inactive); in [16] it was 1.27 (inactive); in assay [17], -0.999; in assay [18] it was -1.02 (inactive); in [19], -2.31 (inactive). Moreover, the z-score in assay [20] is -4.18.
Take `COc1ccccc1CN1C(=O)c2ccccc2[C@@]2(Cc3ccccc3N(CC(C)C)C2=O)[C@@H]1c1ccc(CO)cc1`: the composite z-score is -0.37 in assay [1]; -0.551 in [6]; 0.027 in assay [7]; -0.913 in [8]; -0.0676 in [9]; -0.452 in assay [10]. The composite z-score in assay [12] was -0.827. For the same compound, the z-score in assay [2] was 0.332 (inactive); in assay [3], 0.8 (inactive); in assay [4], -0.412 (inactive); in [5], 0.462 (inactive); in assay [11], -0.12 (inactive); in assay [13], 0.226 (inactive). Further, the z-score was 0.215 (inactive) in assay [14]; 0.297 (inactive) in assay [15]; 0.109 (inactive) in assay [16]; 0.0317 in [17]; -0.0964 (inactive) in assay [18]; 0.11 (inactive) in assay [19]. Moreover, the z-score in assay [20] was 1.12.

The values above are taken from PubChem BioAssay.
